Reference: PMC5540273 (PLoS ONE, 2017)

Assays:
Settings in all cases: concentration: 1 μM, replicates: in singlicate; n = 1
MST1R = system: MST1R
MST1 = system: T1, MST1
T1 construct: gene STK4

MST2 = system: T2, MST2
T2 construct: gene STK3

MST3 = system: T3, MST3
T3 construct: gene STK24

MST4 = system: MST4
MTOR = system: MTOR
MUSK = system: MUSK
MYLK2 = system: MYLK2
MYLK4 = system: MYLK4
MYLK = system: MYLK
MYO3A = system: MYO3A
MYO3B = system: MYO3B
NDR1 = system: T4, NDR1
T4 construct: gene STK38

NDR2 = system: NDR2
NEK10 = system: NEK10
NEK11 = system: NEK11
NEK1 = system: NEK1
NEK2 = system: NEK2
NEK3 = system: NEK3
NEK4 = system: NEK4
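Note: KINOMEscan kinase panel screen.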

Row | SMILES | %Inh (MST1R) | %Inh (MST1) | %Inh (MST2) | %Inh (MST3) | %Inh (MST4) | %Inh (MTOR) | %Inh (MUSK) | %Inh (MYLK2) | %Inh (MYLK4) | %Inh (MYLK) | %Inh (MYO3A) | %Inh (MYO3B) | %Inh (NDR1) | %Inh (NDR2) | %Inh (NEK10) | %Inh (NEK11) | %Inh (NEK1) | %Inh (NEK2) | %Inh (NEK3) | %Inh (NEK4)
1 | Cc1cccc2c(-c3ccncn3)c(-c3ccc(F)cc3)nn12 [GW515532] | 26% | 7% | 0% | 15% | 0% | 9% | 12% | 0% | 0% | 0% | 0% | 0% | 0% | 0% | 0% | 0% | 0% | 23% | 0% | 0%
2 | COc1ccc(Nc2nccc(N3CCC(NC(=O)C(C)c4ccc(Cl)cc4)C3)n2)cc1 (centres unmarked) [GSK1379735] | 39% | 44% | 26% | 0% | 3% | 26% | 24% | 3% | 2% | 11% | 0% | 7% | 0% | 0% | 7% | 0% | 0% | 13% | 0% | 10%
3 | Cn1cnc2c(N)ncnc21 [SKF-97623] | 0% | 0% | 24% | 0% | 0% | 4% | 0% | 0% | 0% | 0% | 2% | 15% | 0% | 3% | 0% | 0% | 0% | 0% | 19% | 0%
4 | Cc1c(Cn2c(C)c(C)n3c(=O)cc(N4CCOCC4)nc23)cccc1C(F)(F)F [GSK2328680] | 12% | 2% | 0% | 6% | 0% | 32% | 45% | 7% | 0% | 14% | 0% | 0% | 0% | 2% | 0% | 5% | 0% | 8% | 0% | 19%
5 | Cc1ccc(NC(=O)c2ccc(Cl)cc2)cc1-c1ccc(C(=O)Nc2ccncc2)cc1 [GSK1398467] | 28% | 9% | 0% | 4% | 0% | 0% | 2% | 0% | 0% | 2% | 16% | 0% | 0% | 0% | 0% | 0% | 0% | 5% | 15% | 0%
6 | Cl.Cl.Cl.N#Cc1ccc(CCNc2nccc(-c3cccc(CN4CCNCC4)c3)n2)cc1 [GSK2137462] | 37% | 0% | 0% | 18% | 0% | 0% | 14% | 12% | 38% | 35% | 2% | 0% | 4% | 0% | 1% | 0% | 0% | 15% | 0% | 0%
7 | CNC(=O)c1ccc(C)c(-n2c(C)cc(OCc3ccc(F)cc3F)c(Br)c2=O)c1 | 0% | 0% | 0% | 0% | 0% | 33% | 6% | 9% | 3% | 0% | 0% | 0% | 0% | 0% | 0% | 0% | 0% | 0% | 12% | 0%
8 | Cc1ccccc1Cn1ccn2c(=O)cc(N3CCOCC3)nc12 [GSK2269905] | 17% | 0% | 0% | 0% | 0% | 9% | 2% | 8% | 0% | 0% | 7% | 0% | 12% | 0% | 2% | 0% | 0% | 13% | 11% | 16%
9 | COc1ccc(CSc2nnc(-c3ccc4c(c3)CCO4)o2)cc1 | 13% | 0% | 0% | 0% | 0% | 0% | 0% | 0% | 3% | 0% | 0% | 0% | 0% | 0% | 0% | 0% | 10% | 0% | 26% | 0%
10 | Cc1ccccc1-c1cc(-c2c[nH]nc2-c2ccccn2)ccn1 [GW680061] | 12% | 0% | 0% | 0% | 10% | 30% | 10% | 0% | 0% | 1% | 0% | 0% | 0% | 0% | 4% | 11% | 0% | 0% | 0% | 11%
11 | Cc1cnc(N)c(/C=C/c2cncc(C(=O)NCCc3ccc(Cl)cc3Cl)c2)c1.Cl [GSK190937] | 29% | 0% | 0% | 5% | 0% | 6% | 0% | 0% | 62% | 20% | 6% | 0% | 21% | 21% | 13% | 0% | 5% | 10% | 0% | 0%
12 | O=C(Nc1n[nH]c2nc(-c3cccs3)c(Br)cc12)C1CCCC1 [SB-743341] | 17% | 0% | 51% | 0% | 2% | 12% | 37% | 97.7% | 17% | 24% | 17% | 42% | 15% | 15% | 12% | 0% | 0% | 0% | 5% | 0%
13 | Cc1nccc(-c2c(-c3ccc(F)cc3)ncn2CCCN2CCOCC2)n1.Cl [SB-282975] | 0% | 7% | 5% | 0% | 5% | 21% | 0% | 6% | 0% | 30% | 0% | 0% | 3% | 7% | 0% | 16% | 0% | 4% | 27% | 0%
14 | COc1ccc(Nc2nccc(-c3ccc(NC(=O)c4cc5cc(F)ccc5[nH]4)cc3)n2)cc1 [GSK1229496] | 7% | 0% | 0% | 0% | 0% | 20% | 0% | 0% | 28% | 6% | 0% | 0% | 7% | 2% | 0% | 17% | 0% | 0% | 0% | 0%
15 | O=C(Nc1n[nH]c2nc(-c3cccs3)c(Br)cc12)C1CC1 [SB-735297] | 0% | 3% | 4% | 0% | 5% | 0% | 0% | 99.4% | 29% | 29% | 8% | 0% | 11% | 16% | 0% | 0% | 0% | 0% | 0% | 0%
16 | c1ccc(-c2ccnc3[nH]ccc23)cc1 [SB-693578] | 9% | 3% | 4% | 0% | 0% | 29% | 0% | 0% | 0% | 12% | 36% | 0% | 1% | 12% | 30% | 0% | 0% | 74% | 19% | 0%
17 | NS(=O)(=O)c1cccc(N/C=C2\C(=O)Nc3ccc(S(=O)(=O)Cc4c(Cl)cccc4Cl)cc32)c1 [GSK398099] | 17% | 0% | 1% | 0% | 0% | 11% | 7% | 0% | 1% | 18% | 14% | 0% | 0% | 0% | 0% | 0% | 10% | 21% | 10% | 0%
18 | O=C(Nc1n[nH]c2cc(-c3ccsc3)ccc12)C1CC1 [SB-732932] | 22% | 0% | 34% | 16% | 27% | 0% | 11% | 97.1% | 22% | 24% | 12% | 0% | 18% | 0% | 0% | 41% | 0% | 21% | 24% | 3%
19 | CS(=O)(=O)CCNCc1nc(-c2ccc3ncnc(Nc4ccc5c(cnn5Cc5ccccc5)c4)c3c2)cs1.Cl.Cl [GW569716] | 10% | 3% | 0% | 0% | 0% | 17% | 0% | 0% | 10% | 0% | 34% | 0% | 8% | 0% | 16% | 29% | 0% | 0% | 2% | 3%
